The values below come from PubChem BioAssay (NCATS).

Each structure is given as a SMILES string. Inconclusive results are not listed. The source made the active and inactive calls. The call rests on the fitted dose curve; in most records, active means well fitted inhibition curve with a large enough effect; inconclusive means small, poorly fitted or top-dose-only effect; inactive means no such curve, though single readings can be large or run the other way.
On the % scale 0 is the no-effect control and ±100 the full control effect; potency means the concentration at half of the fitted maximal effect.

The test system of this test is Zika virus NS2B-NS3 protease (linked construct). The experiment in a line: Primary screen NINDS Rhodamine qHTS for Zika virus inhibitors (AID 1347160). Further: nearly all actives have a fitted effect of over 55% in size. The note with it: purified NS2B-NS3 protease, Rhodamine110 substrate fluorescence; series mostly up to 57.1 µM; activity change, negative = inhibition: at the top concentration. The gist of the method:
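Single-chain NS2B-NS3 protease, 25 nM, pH 8.0; compounds preincubated 15 min. Activity: Rhodamine110 release from 1.5 microM substrate over 15 min, room temperature, data fitted to 4-parameter Hill.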
With `CC(C)(C)c1ccc2c(c1)CC[C@H]2NC(=O)Nc1cccc2[nH]ncc12`, the “activity change, negative = inhibition” value was -2.28% (inactive).

Consider `O=C1C(Cc2ccc(O)cc2)N2C(=O)CCN(C(=O)NCc3ccccc3)C2CN1Cc1cccc2ccccc12` (centres undefined), for which the “activity change, negative = inhibition” value was 11.4% (inactive).

For `C[C@H]1CC[C@@]2(OC1)O[C@H]1CC3[C@@H]4CC[C@@H]5C[C@@H](O[C@@H]6O[C@H](CO)[C@@H](O[C@@H]7O[C@H](CO[C@@H]8OC[C@@H](O)[C@H](O)[C@H]8O)[C@@H](O[C@@H]8O[C@H](CO)[C@H](O)[C@H](O)[C@H]8O)[C@H](O)[C@H]7O)[C@H](O)[C@H]6O)CC[C@]5(C)C4CC[C@]3(C)[C@H]1[C@@H]2C` (some centres undefined), the “activity change, negative = inhibition” value is -15.8% [at 15.1 µM] (inactive).

Consider `COc1cc(F)c(C(C)C)cc1-c1ccc(C(F)(F)F)cc1CN1C(=O)OC(c2cc(C(F)(F)F)cc(C(F)(F)F)c2)C1C` (centres undefined), for which the “activity change, negative = inhibition” value is -8.06% (inactive).

With `COc1cc2ncnc(Nc3cccc(I)c3)c2cc1OC`, the call was inactive.

For `FC(F)(F)c1ccccc1-c1cc(C(F)(F)F)c2nc(C3=NOC4(CCCCC4)C3)[nH]c2c1`, the compound was classed as inactive.

Turning to `CCOC(=O)CCNc1cc(N2CCc3ccccc3CC2)nc(-c2cccnc2)n1`, the “activity change, negative = inhibition” value is 18% (inactive).

On to `CC(=O)C1(C)CCC2C3C=C(C)C4=CC(=O)CCC4(C)C3CCC21C` (centres undefined), for which the “activity change, negative = inhibition” value is -18.3% (inactive).

Turning to `C/C(=C\Cc1c(O)c(Cl)c(C)c(C=O)c1O)CC/C=C(\C)[C@H]1CC(=O)C(C)(C)O1`, the “activity change, negative = inhibition” value is -18.2% [at 33.1 µM] (inactive).

For `COC(=O)c1ccnc(-c2cc(C(=O)Nc3ccc(C4(N)CC4)cc3)ccn2)c1`, the call was inactive.

Turning to `CCn1c2ccccc2c2cc(Nc3ccnc(NCCCN4CCOCC4)n3)ccc21`, the “activity change, negative = inhibition” value is 293% (inactive).

For `Cc1sc2c(c1C)C(c1ccc(Cl)cc1)=N[C@H](CC(=O)NCCCCNC(=O)COc1cccc3c1C(=O)N([C@H]1CCC(=O)NC1=O)C3=O)c1nnc(C)n1-2`, the “activity change, negative = inhibition” value is -3.88% (inactive).

`CC(=O)O[C@@H]1C[C@]2(C)[C@@]3(CCC4[C@@]5(C)CC[C@H](O[C@@H]6O[C@H](C(=O)O)[C@@H](O)[C@H](OC7OC(CO)C(O)C(O)[C@H]7O[C@@H]7O[C@@H](C)[C@H](O)[C@@H](O)[C@H]7O[C@@H]7OC[C@](O)(CO)[C@H]7O)[C@H]6OC6OC(CO)C(O)C(O)C6O)C(C)(C)C5CC[C@]42C)OC[C@@]12CCC(C)(C)CC23` (some centres undefined): the activity change, negative = inhibition was -13.3% [at 10.7 µM] (inactive).

With `COc1c(C(O)CC(C)C)ccc2c1C(=O)OCc1cc(C)cc(O)c1O2` (centres undefined), the “activity change, negative = inhibition” value was -25% [at 33.1 µM] (inactive).

In the case of `C=C1CCCC2(C)CCC(C(C)(C)OC3OC(C)C(O)C(O)C3OC(=O)/C(C)=C\C)CC12` (centres undefined), the “outcome” value was “inactive [at 33.1 µM]”.

Take `O=C(NC1CCC1)c1ccc(C#Cc2cccc(F)c2)nc1`: the “activity change, negative = inhibition” value is 3.55% (inactive).

Take `O=C(Nc1ccc(C(O)(C(F)(F)F)C(F)(F)F)cc1)c1ccc(C(F)(F)F)cc1`: the “activity change, negative = inhibition” value was 1.05% (inactive).

For `C/C=C(\C)C(=O)O[C@H]1C=C(CO)C(=O)[C@H](OC(C)=O)[C@H]1C(C)C`, the “activity change, negative = inhibition” value is -10.4% [at 33.1 µM] (inactive).

As to `CC(C)c1noc(C2CCN(c3ncnc(Nc4ccc(S(C)(=O)=O)cc4F)c3[N+](=O)[O-])CC2)n1`, the compound was classed as inactive.

In the case of `CC1=C(C(=O)Nc2cc(Cl)ccc2Cl)C(c2ccco2)C2=C(CCCC2=O)N1` (centres undefined), the result was inactive.

As for `COC(=O)N1CCC(n2ncc3c(N4CCOCC4)nc(-c4ccc(NC(=O)NC5CC5)cc4)nc32)CC1`, the “activity change, negative = inhibition” value is 11.5% (inactive).

For the compound `CC(C)NC(=O)COc1cccc(-c2nc(Nc3ccc4[nH]ncc4c3)c3ccccc3n2)c1`, the “activity change, negative = inhibition” value was 4.34% (inactive).

Consider `COC(=O)c1ccc2c(c1)[nH]c1ncnc(NCCCN3CCCCC3)c12`, for which the “activity change, negative = inhibition” value is 4.93% (inactive).

Take `COc1ccc(NC(=O)c2ccc(-c3ccc(C(=N)N)cc3C)cc2)cc1N1CCN(C)CC1`: the “activity change, negative = inhibition” value is 118% (inactive).

Regarding `C/C=C(\C)C(=O)O[C@@H]1[C@@H](C)[C@]2(O)[C@@H]3C=C(C)C(=O)[C@H]3CC(CO)=C[C@H]2C2C(C)(C)[C@@]21OC(=O)C(C)CC` (some centres undefined), the “outcome” value is “inactive [at 33.1 µM]”.

`O=C1COC2(CCN(S(=O)(=O)c3ccc(-c4ccc5cccnc5c4)cc3)CC2)CN1C1CC1`: the “activity change, negative = inhibition” value was 45.6% (inactive).

For the compound `C/C=C(\C)C(=O)OC1C(C)C2(O)C(C=C(CO)CC3(O)C(=O)C(C)=CC32)C2C(C)(C)C12OC(C)=O` (centres undefined), the “activity change, negative = inhibition” value is -11.7% [at 33.1 µM] (inactive).

For the compound `COc1cc(/C=C2\CC[C@H]3COC[C@@H](c4cc(F)c(F)c(F)c4)N3C2=O)ccc1-n1cnc(C)c1`, the “activity change, negative = inhibition” value is 43.3% (inactive).

With `O=S(=O)(NCc1ccccn1)c1ccc(Br)c2ccccc12`, the “activity change, negative = inhibition” value is 21.6% (inactive).

Take `CCC/C=C/C=C/C1CC(O)C2(O)C(=O)OCC12` (centres undefined): the Potency is 20 µM (active).

Consider `O=C(Nc1ccc(N2C(=O)[C@@H]3[C@H](C2=O)[C@@H]2C=C[C@H]3C2)c(Cl)c1)c1ccccn1`, for which the outcome was inactive.

With `COC(=O)C1=COC(O[C@@H]2O[C@H](CO[C@@H]3O[C@H](COC(=O)/C=C\c4ccc(O)cc4)[C@@H](O)[C@H](O)[C@H]3O)[C@@H](O)[C@H](O)[C@H]2O)C2C(CO)=CCC12` (some centres undefined), the “activity change, negative = inhibition” value was -1.68% [at 15.1 µM] (inactive).

On to `C/C(=C\CCC(C)C1=CCC2(C)OC3=C(CC12)C(=O)C(O)CC3)CO` (centres undefined), for which the “outcome” value was “inactive [at 33.1 µM]”.

As to `CCOC(=O)c1cnn(-c2ccccc2)c1NC(=O)c1cc2nc(-c3ccco3)cc(C(F)(F)Cl)n2n1`, the “activity change, negative = inhibition” value was -9.87% (inactive).

As to `O=C(Nc1ccc(-n2nc(C(F)(F)F)cc2C(F)(F)F)cc1)c1ccncc1F`, the “activity change, negative = inhibition” value is -14% (inactive).

On to `C=C1C(=O)O[C@@H]2C[C@H](C)C3=CC(=O)[C@H](O)[C@@]3(C)C[C@H]12`, for which the “activity change, negative = inhibition” value is -10.8% (inactive).

Regarding `CC(C)(CNC(=O)c1cccc(-c2noc(C(F)(F)F)n2)c1)c1coc(-c2ccccc2)n1`, the “activity change, negative = inhibition” value was -11.4% (inactive).

For the compound `CCCN1CCC=C(c2cc(-c3ccc(C)cc3)no2)C1`, the “activity change, negative = inhibition” value is 147% (inactive).

Regarding `COc1ccc(C(=O)O[C@H]2C=COC=C3C=C4C(=O)N(C)C(=S)C(=O)N4[C@@H]32)cc1Oc1cc(C=O)ccc1O`, the “activity change, negative = inhibition” value was -14.5% [at 33.1 µM] (inactive).
